Test results as given in PubChem BioAssay AID1220 (Sanford-Burnham Center for Chemical Genomics, 2008).
About 1,300 (0.68%) of roughly 190,000 compounds were called active. This excerpt belongs to a sample that is enriched for actives. Values without a mark were called inactive. No stated cut-off is given here; in the data, active means inhibition above about 50%; inactive means the rest.

The compounds below were run against Mannose-6-phosphate isomerase (Homo sapiens) (UniProt P34949) (assay: human PMI inhibitors, high substrate, primary screen, biochemical, fluorescence intensity, high mannose 6-phosphate (AID 1220)). Details: recombinant PMI enzyme, coupled fluorescence intensity; at 20 µM; stronger effect = higher value.
Chain of Mannose-6-phosphate isomerase (Homo sapiens) (P34949 whole entry, looked up): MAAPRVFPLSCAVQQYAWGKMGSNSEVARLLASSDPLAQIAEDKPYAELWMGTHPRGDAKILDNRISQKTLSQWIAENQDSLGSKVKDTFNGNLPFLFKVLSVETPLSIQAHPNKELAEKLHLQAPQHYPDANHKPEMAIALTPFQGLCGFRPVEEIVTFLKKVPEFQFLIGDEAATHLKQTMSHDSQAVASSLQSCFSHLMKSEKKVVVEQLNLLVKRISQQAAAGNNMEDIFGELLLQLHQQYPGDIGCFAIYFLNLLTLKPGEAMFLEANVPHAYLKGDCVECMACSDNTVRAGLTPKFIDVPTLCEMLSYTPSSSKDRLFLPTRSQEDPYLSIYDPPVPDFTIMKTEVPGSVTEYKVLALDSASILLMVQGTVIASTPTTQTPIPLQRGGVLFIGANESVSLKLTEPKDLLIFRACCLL

Row | Structure (SMILES) | inhibition
1 | N#CC1=C2SCN(Cc3ccco3)CN2C(=O)CC1c1ccc(Cl)cc1 (centres undefined) | 53.5% (active)
2 | Cc1cc(N=Cc2cc(Br)ccc2O)no1 | -9.4%
3 | CCCNC(=O)/C=C/c1ccc(S(=O)(=O)Nc2ccccc2OC)cc1 | -3.6%
4 | COC(=O)c1cccc(NS(C)(=O)=O)c1C | -5.8%
5 | COc1ccc2ccccc2c1C(O)c1nccn1C (centres undefined) | 64.7% (active)
6 | OCCN1CCN(Cc2cc(Cl)c3cccnc3c2O)CC1 | 48.3%
7 | COc1ccc([N+](=O)[O-])cc1N(CC(=O)NC1CCCC1)S(C)(=O)=O | -1.4%
8 | Cc1ccc(NC(=O)C(Nc2ccccc2)c2ccccc2)cc1 (centres undefined) | 1.5%
9 | CC(/C=N/NC(=O)c1cc(-c2ccncc2)nc2ccccc12)=C\c1ccco1 | 11.8%
10 | Cc1nn(CC(=O)NCc2ccccc2F)c(C)c1[N+](=O)[O-] | 2.2%
11 | CCCCCC(=O)Nc1cc2[nH]c(=O)cc(COC)c2cc1C | -2.7%
12 | CC(C)(C)c1ccc2c(c1)N(CC(=O)O)C(=O)CO2 | -8.3%
13 | O=C(N/N=C/c1ccc(-c2cccc([N+](=O)[O-])c2)o1)[C@H]1C[C@@H]1c1ccccc1 | 8.6%
14 | CC(C)OP(=O)(c1ccccc1)c1ccccc1 | -8.8%
15 | O=C(c1sc2ccccc2c1Cl)N(Cc1ccccc1Cl)C1CCS(=O)(=O)C1 (centres undefined) | 1.4%
16 | C=CCOc1cccc(/C=C2\C(=O)N(Cc3ccc(C)cc3)C(C)=C2C(=O)OC)c1 | 10.8%
17 | COC(=O)c1ccc(CSc2cc(C)c3cc(C)cc(C)c3n2)o1 | -4.5%
18 | COC(=O)CNC(=O)c1cccc(Cl)c1 | -5%
19 | COc1cc(OC)c(/C=N/NC(=O)c2ccncc2)cc1Br | -19.4%
20 | CN(C=[N+](C)C)c1cccc2c1C(=O)c1ccccc1C2=O | 39.3%
21 | Cc1ccc(S(=O)(=O)/N=C2/C=C(Sc3ncn[nH]3)C(=O)c3ccccc32)cc1 | 88.3% (active)
22 | CC(=O)n1cc([C@H]2C=C(C(=O)NCc3ccccc3)O[C@@H](OCCCCO)C2)c2ccccc21 | 46.3%
23 | CC(=O)c1c(C)[nH]c(C(=O)N2CCc3ccccc3C2)c1C | 12.7%
24 | CNc1nc(-c2ccccc2)cc(C)c1S(C)(=O)=O | 56% (active)
25 | O=C(COC(=O)c1ccccc1)Nc1cc(Cl)ccc1Oc1ccccc1 | 0.2%
26 | COc1ccc(NCc2nnc(SCC(=O)Nc3ccc(OC)cc3)n2C)cc1 | -0.9%

Row | Structure (SMILES) | inhibition
27 | Cn1c(=O)cc(-c2ccccc2)c2ccccc21 | 0.3%
28 | Nc1nc(-c2ccccc2)c(-c2ccccc2)s1 | -7.6%
29 | CC(=O)N1C(C)(C)CC(=NOS(=O)(=O)c2ccccc2)CC1(C)C | -21.1%
30 | CCCn1nnc(NC(=O)c2ccc(OCC)c(Cl)c2)n1 | 2%
31 | CCC(=O)Nc1cccc(NC(=O)COc2ccc(OC)cc2)c1 | 6.7%
32 | O=C(O)c1cc(NCc2c(F)cccc2Cl)ccc1N1CCOCC1 | 2.7%
33 | CCOC(=O)/C(=C/c1ccc(OC(=O)c2ccncc2)cc1)C(C)=O | 61.4% (active)
34 | Cc1ccc(C(=O)Nc2ccc(C(=O)N3CCCCC3C)cc2)cc1 (centres undefined) | 1%
35 | C/C(CC(=O)Nc1cccc(Cl)c1Cl)=N\NC(=O)c1ccccc1Br | 50.8% (active)
36 | O=C(Cn1cncn1)NCCC(c1ccccc1)c1ccccc1 | 5.2%
37 | Cc1ccc2cccc(N)c2n1 | 56.5% (active)
38 | CC(c1ccco1)N(C(=O)c1ccc(C(F)(F)F)cc1)c1ccccn1 (centres undefined) | 8.9%
39 | Cc1nc(N2CCN(S(=O)(=O)c3cccc4nonc34)CC2)c2c3c(sc2n1)CCCC3 | 14.8%
40 | CC(C)(C)c1ccc(O)c(N=Cc2cc(Br)ccc2O)c1 | 39.3%
41 | COc1ccccc1NC(=O)Nc1ccc2[nH]c(=O)[nH]c2c1 | 6.1%
42 | CCN(CC(=O)NCc1cccs1)C(=O)CCc1c[nH]c2ccccc12 | 8.8%
43 | CC(=O)Nc1ccc(S(=O)(=O)N2CCN(C(=O)N3CCOCC3)CC2)cc1 | 1.8%
44 | O=C(COC(=O)c1ccncc1)Nc1cccc(Cl)c1 | 23.4%
45 | CC(=O)n1cc([C@@H]2C=C(C(=O)NCc3ccccc3)O[C@H](OCCCCO)C2)c2ccccc21 | 50.3% (active)
46 | COc1ccc2[nH]c(=O)c(CN(C(=O)C3CCCO3)c3ccc(C)cc3)cc2c1 (centres undefined) | 50% (active)
47 | CCc1nn(CC(=O)Nc2ccc(Br)c(C)c2)c(=N)s1 | -9.2%
48 | N#CC1=C2SCN(c3ccccc3)CN2C(=O)CC1c1ccccc1Cl (centres undefined) | -41%
49 | COc1cccc(NC2=NC3(CCCCC3)N=C(N)N2)c1 | -6.8%
50 | O=C1OC(Nc2ncccn2)c2ccccc21 (centres undefined) | 5.1%
51 | COc1ccccc1NC(=S)NCc1ccco1 | -7.4%
52 | CC1CCN(S(=O)(=O)c2cccc(C(=O)NCc3ccco3)c2)CC1 | -3.8%

Row | Structure (SMILES) | inhibition
53 | CCN=c1scc(C)n1/N=C/c1ccsc1 | 2.6%
54 | COc1cccc(CN(C)C(=O)c2cccnc2SC)c1OC | -6.5%
55 | C/C=C/CSc1nc2c(c(=O)[nH]c(=O)n2C)n1Cc1ccc(C)cc1 | 14%
56 | CCOC(=O)C1CCN(C(=O)c2ccc3c(c2)OCO3)CC1 | 11.2%
57 | Cc1cccc(C)c1NC(=S)/C(=C(\[O-])c1cccs1)[n+]1ccccc1 | 5.5%
58 | CCC(C)c1ccc(O)c(N)c1 (centres undefined) | 31.5%
59 | CC(C)OC(=O)c1cc(NC(=S)Nc2ccc([N+](=O)[O-])cc2)cc(C(=O)OC(C)C)c1 | 4%
60 | O=c1[nH]cnc2ccsc12 | -6%
61 | CC(C)Cc1nc(N2CCC(C(N)=O)CC2)c2nnn(Cc3ccccc3)c2n1 | -15%
62 | COc1ccc(OC)c(C2CC(=O)N3CN(c4ccccc4)CSC3=C2C#N)c1 (centres undefined) | -38.7%
63 | Cc1nnc(SCc2ccc(F)cc2)n1NC/C=C/c1ccccc1 | 9.2%
64 | COc1ccccc1NCC(=O)N/N=C(\C)c1ccc(Br)s1 | 11.6%
65 | CCN(CC)c1ccc(/C=N/N=C(c2ccccc2)c2ccccc2)c(O)c1 | 4.8%
66 | CCOCCCNC(=S)Nc1cc(OCC)c(NC(=O)c2ccco2)cc1OCC | 44.5%
67 | S=C(NCCc1ccccc1)Nc1ccc(Nc2ccccc2)cc1 | 0%
68 | O=C1CSc2ccc(C(=O)NCCC3=CCCCC3)cc2N1 | -5.5%
69 | O=S1(=O)Nc2c(ccc3cccnc23)-c2ccccc21 | 69.5% (active)
70 | O=C(CSc1nnc(-c2cccs2)n1-c1ccccc1)NCC1CCCO1 (centres undefined) | 5.8%
71 | COc1cc(OC)nc(Oc2ccccc2C(=O)Oc2cccc(C)c2)n1 | 7%
72 | C[C@H]1CC[C@@]2(O[C@H](CCO)C[C@@H](O)[C@@H]2O)O1 | 12.7%
73 | Cc1ccc(Oc2ccc(Cl)cc2N)cc1 | -7.7%
74 | O=C(N/N=C\c1c(O)ccc2ccccc12)c1ccc(S(=O)(=O)N2CCCCC2)cc1 | -8.7%
75 | COc1cccc(CNc2ccc(N3CCC(C)CC3)cc2)c1OC | 63.1% (active)
76 | O=C(NCCc1ccc(Cl)cc1)c1cnc2n(c1=O)CCS2 | 4.8%
77 | Cc1[nH]n(-c2ccccc2)c(=O)c1/C=N/NC(=O)COc1ccccc1[N+](=O)[O-] | 58.1% (active)
78 | COc1ccccc1/C=N/NC1=NCCCCC1 | 0.4%

Row | Structure (SMILES) | inhibition
79 | CC(C)(C)c1ccc(NC(=O)CNC2CCCc3ccccc32)cc1 (centres undefined) | -3.2%
80 | CC(=O)NCC(=O)OCC(=O)Nc1ccc(C(C)=O)cc1 | -8.8%
81 | Cn1ncc(N=Cc2c(O)ccc3ccccc23)c1C(=O)Nc1cccc(Cl)c1 | 64% (active)
82 | COc1ccc(OC)c(NC(=S)N2CCC(C(O)(c3ccccc3)c3ccccc3)CC2)c1 | 17.9%
83 | O=C(Nc1ccccc1)C1=C[C@H](c2ccc3c(c2)OCO3)C[C@H](OCCCCO)O1 | 12.1%
84 | CC(=O)c1cccc(NC(=O)CCS(=O)(=O)c2cccc3nsnc23)c1 | -33.5%
85 | COC(=O)C1Sc2[nH]c(=O)sc2C2c3ccccc3OC(=O)C12 (centres undefined) | 29.7%
86 | O=C(c1ccco1)c1coc2c1cc(O)c1ccccc12 | 51.1% (active)
87 | CC(C)N(C(=O)CSc1nnc(CN2CCCCCC2=O)n1-c1ccccn1)C(C)C | -4.7%
88 | Oc1ccc(CN2CCc3ccccc3C2)c2cccnc12 | 47.9%
89 | COc1cccc(C(=O)Oc2c(CN3CCOCC3)cc(Cl)c3cccnc23)c1 | 24%
90 | Cc1ccc([N+](=O)[O-])c2cccnc12 | 13.6%
91 | CC(=O)C1=C(C)OC(N)=C(C#N)C1c1cccnc1 (centres undefined) | 42.6%
92 | CCc1ccc2c(c1)c1nc(C)sc1n2CC | 55.2% (active)
93 | Cc1cc(N2CCOCC2)nc2ccc(NC(=S)N3CCN(c4ccccc4)CC3)cc12 | 52.5% (active)
94 | NC(=O)c1c(NC(=S)Nc2ccc(F)cc2)sc2c1CCCC2 | 2.3%
95 | CCOC(=O)CNC(=O)C1(c2ccccc2)CCCC1 | 3.8%
96 | Cc1cc(N)c2ccccc2n1 | 5.5%
97 | Cc1cc(N2CCN(C)CC2)nc2ccc(NC(=S)N3CCN(c4ccc(F)cc4)CC3)cc12 | 29.1%
98 | COc1ccc(/C=N/c2c(-c3ccc(OC)cc3)nc3n2CCS3)cc1 | 57.2% (active)
99 | O=[N+]([O-])c1ccc2nc(NCCCO)nc(-c3ccccc3)c2c1 | -39.7%
100 | CCOC(=O)C(Cc1c(F)cccc1Cl)c1ccno1 (centres undefined) | -11.3%
101 | Cc1ccc2c(C)[nH]c(=O)cc2c1 | 8.1%
102 | O=C(CN(C(=O)CNS(=O)(=O)c1ccccc1)c1ccc2c(c1)OCCO2)NCc1ccco1 | -2.1%
103 | CCCCOC(=O)c1cc(=O)[nH]c2ccccc12 | 6.8%
104 | COc1ccc(N2CCC(CNC(=S)Nc3cccc(C)c3)C2)cc1 (centres undefined) | 50.4% (active)
